# Test results published in PubChem BioAssay (NCATS).
# Active and inactive are the calls of the source. Calls come from the whole dose curve; as a rule, active = well fitted curve in the direction sought with a large enough effect; inactive = no such curve, though single readings can be large or run the other way.
# Assay: qHTS for small molecule inhibitors of Yes1 kinase: Counter Assay (AID 686950);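 note: no kinase present so only ADP-Glo detection of a fixed ADP amount is tested; luminescence from ADP-Glo reporting ADP in a fixed ATP and ADP mixture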
# Settings: series mostly up to 76.9 µM
# Text: The Src family of non-receptor protein tyrosine kinases contains nine members, including Yes1, Src, Fyn, Lyn, and […]. These kinases have important roles in a variety of cellular functions, such as cell proliferation, survival, and differentiation. Src, the most well characterized member of this family, has been previously identified as a proto-oncogene. […] In melanoma, it has been shown that Yes1, and not other family members, such as Src, is functionally involved in the malignant phenotype. Additionally, a recent study examining the downregulation of Yes1 by shRNA found significant effects on cell survival/growth for basal-like and Her2-positive breast cancers. Despite the potential for Yes1 to be a target for the above-described cancers, there are very few reports on the identification of potent and selective inhibitors of Yes1 kinase. Antagonists of Yes1 would further elucidate Yes1 biology and help to confirm whether Yes1 is a viable target for therapeutic intervention in a variety of cancers.
# A compound that inhibits Yes1 could be important for the treatment of various cancers in which Yes1 is highly expressed and can also be used as a tool compound to help further elucidate Yes1 biology. To that end, we have developed a sensitive HTS biochemical assay for Yes1 activity. This assay was screened against several small compound libraries to look for modulators of activity. The cherrypicked compounds were screened against this counter assay, which evaluates whether the compounds have any effect on the ADP-Glo detection kit. Compounds that show inhibition in this assay have interference with the detection system. Inactivity is the desired output for this assay.
# NIH Molecular Libraries Probe Production Centers Network [MLPCN]
# NIH Chemical Genomics Center [NCGC]
# Two microliter of buffer (columns 1-48) are dispensed into Greiner, white solid-bottom 1536-well assay plates. Compounds (23 nL) are then transferred via Kalypsys pin tool equipped with 1536-pin array (10 nL slotted pins, V&P Scientific, San Diego, CA). The library compounds are in columns 5-48 and columns 1-4 serve as controls with DMSO. Following addition of compound and a 20 minute incubation, 1 uL of substrate/product mix (ATP and ADP from Sigma-Aldrich, St. Louis, MO) is added to columns 1, 2, 5-48 and 1 uL of substrate (ATP) is added to columns 3-4, and the plate is incubated for 60 minutes at room temperature. The amount of ADP is then quantified by the ADP-Glo Kit (Promega, Madison, WI). First, 2 uL of the first kit reagent is added, and the reaction is incubated for 45 minutes; then, 4 uL of the second kit reagent are added and the reaction is incubated for 30 minutes at which time the luminescence is read on a Viewlux plate reader (Perkin-Elmer, Waltham, MA). The final concentration of reagents in the reaction are 0.08 mM ATP and 0.02 mM ADP (or 0.1 mM ATP in the no ADP control columns), 100 uM EGTA, 10 mM MgCl2, 50 mM Tris pH 7.5, 1 mM DTT, 150 mM NaCl, 0.01% Brij-35, and 5% glycerol. Data are normalized to DMSO-treated control columns with ATP and […] (maximum signal) and with just ATP (minimum signal).
row,Compound,outcome
1,NC(=O)c1ccc(I)c([N+](=O)[O-])c1,inactive
2,CC(C)(C)OC(=O)CN(Cc1ccc(Cl)cc1)Cc1ccc([N+](=O)[O-])s1,inactive
3,Cc1c(CCOc2ccc(C(=O)O)cc2)c2cc(Cl)ccc2n1C(c1ccccc1)c1ccccc1,inactive
4,O=C(O)[C@@H](c1ccc(OCc2ccc3ccccc3n2)cc1)C1CCCC1,inactive
5,O=C(OCC#CCSc1nnc(-c2ccc3ccccc3c2)o1)c1cc2ccccc2s1,inactive
6,NC(N)=NC(=O)c1nc(Cl)c(N)nc1N,inactive
7,Cc1ccnc(NS(=O)(=O)c2ccc(NC(=O)Nc3ccc(S(=O)(=O)Nc4nccc(C)n4)cc3)cc2)n1,inactive
8,COc1nc(-c2ccc3c(c2)OCO3)n(-c2ccc(NC(=O)CSc3ccccc3)cc2)n1,inactive
9,COCCNCCCn1c(C(=O)CF)c(-c2ccc(C)cc2)c2c(N)ncnc21,inactive
10,Cc1oncc1C(=O)Nc1ccc(C(F)(F)F)cc1,inactive
11,CCOc1cc(C(=O)Nc2ccc(Cl)c(-c3nc4ccccc4[nH]3)c2)cc(OCC)c1OCC,inactive
12,CNC(=O)c1ccc(N2C(=S)N(c3ccc(C#N)c(C(F)(F)F)c3)C(=O)C2(C)C)cc1F,inactive
13,CN(C)c1ccc(Nc2nc(N)n(C(=O)c3c(F)cccc3F)n2)cc1,inactive
14,NC(=O)C1CCCc2c1[nH]c1ccc(Cl)cc21 (stereo not given),inactive
15,CCN(CCCO)CCCOc1ccc2c(Nc3cc(CC(=O)Nc4cccc(F)c4)[nH]n3)ncnc2c1,inactive
16,CCc1cncnc1N1CCN(Cc2nc3ccc(C(F)(F)F)cc3[nH]2)CC1,inactive
17,Cc1cccc(-c2[nH]c(C(C)(C)C)nc2-c2ccc3nccnc3c2)n1,inactive
18,COc1cc2c(cc1OC)CN(CCc1ccc(NC(=O)c3cccc4c(=O)c5cccc(OC)c5[nH]c34)cc1)CC2,inactive
19,Cc1cc(C=c2sc3nc4ccccc4n3c2=O)c(C)n1-c1ccccc1,inactive
20,CC(=O)NC(C)c1ccc(Oc2ccc(OC(C)C)cc2)cc1 (stereo not given),inactive

row,Compound,outcome
1,CN(C(=O)c1ccc(F)cc1C(F)(F)F)C1CCN(c2nnc(-c3ccnn3C)c3ccccc23)CC1,inactive
2,NC(=O)c1ccc(-c2nc(-c3ccc4c(c3)OCCO4)c(-c3ccccn3)[nH]2)cc1,inactive
3,CC1(C)Cc2c(-c3ccccc3)c(-c3ccc(Cl)cc3)c(CC(=O)O)n2C1,inactive
4,Cc1cc(Nc2nc(N[C@@H](C)c3ncc(F)cn3)ncc2Cl)n[nH]1,inactive
5,C[C@@H]1CN(Cc2ccc(F)cc2)[C@@H](C)CN1C(=O)c1cc2c(C(=O)C(=O)N(C)C)cn(C)c2cc1Cl,inactive
6,CCCS(=O)(=O)Nc1ccc(F)c(C(=O)c2c[nH]c3ncc(-c4ccc(Cl)cc4)cc23)c1F,inactive
7,Cc1n[nH]c(C)c1Cc1sc2c(c1C(=O)N1C[C@H](O)CO1)c(=O)n(C)c(=O)n2CC(C)C,inactive
8,CCOc1ccc(Cc2cc([C@@H]3O[C@H](CO)[C@@H](O)[C@H](O)[C@@H]3O)ccc2Cl)cc1,inactive
9,Nc1ncnc2nc(-c3ccc(N4CCOCC4)nc3)cc(-c3cccc(Br)c3)c12,inactive
10,Cc1cc2c(F)c(Oc3ncnn4cc(OC[C@@H](C)O)c(C)c34)ccc2[nH]1,inactive
11,Cc1cc(SCc2sc(-c3ccc(C(F)(F)F)cc3)nc2C)ccc1OCC(=O)O,inactive
12,Oc1cccc(-c2nc(N3CCOCC3)c3oc4ncccc4c3n2)c1,inactive
13,CCN(CC)CCCC(C)Nc1nc(C)cc(Nc2ccc3nc(C)cc(N)c3c2)n1 (stereo not given),inactive
14,Cc1cccc(-c2nn(C(=S)Nc3ccccc3)cc2-c2ccnc3ccccc23)n1,inactive
15,COc1cc(Oc2ccnc3cc(OC)c(OC)cc23)ccc1NC(=O)NC(C)c1nccs1 (stereo not given),inactive
16,CCn1c(-c2nonc2N)nc2c(C#CC(C)(C)O)ncc(OC[C@H]3CCCNC3)c21,inactive
17,CCOC(=O)N[C@@H]1CC[C@@H]2[C@@H](C1)C[C@H]1C(=O)O[C@H](C)[C@H]1[C@@H]2C=Cc1ccc(-c2cccc(F)c2)cn1,inactive
18,C[C@]12CCC(=O)C=C1CC[C@@H]1[C@@H]2[C@@H](O)C[C@@]2(C)[C@H]1CC[C@]2(O)C(=O)CO,inactive
19,S=C(NCc1ccc2c(c1)OCO2)N1CCN(c2ncnc3c2oc2ccccc23)CC1,inactive
20,CCOC(=O)C1=C[C@@]2(CC)CCCN3CCc4c(n1c1ccccc41)[C@H]32,inactive
